The panel holds about 83,000 compounds, 20% with a hit somewhere; the sample as a whole holds those more often.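 Cells were grown in 96-well plates and exposed to the test compound at a single concentration for 48 hours; results are reported as percent growth, with values below 10 considered active.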 Calls of active or inactive are those of the source.

This assay deals with HOP-92 NSCLC. In words: NCI-60 one-dose screen, 48 h (100 = growth as untreated, 0 = no growth, -100 = all killed). The following applies: 10 µM unless noted.
Take `CCCOc1ccc2nc(NC(=O)OC)[nH]c2c1`: the growth was 37.9% (inactive). Consider `NS(=O)(=O)c1ccc(CN=C2NC(=O)S/C2=C\c2ccc(Br)cc2)cc1`, for which the growth was 90.5% (inactive). For `N=C(N)c1ccc(-c2ccc(-c3ccc4ccccc4c3)s2)s1`, the growth was 28.8% (inactive).

Regarding `COc1cc2nc(N3CCCC3)nc(Nc3ccccc3)c2cc1OC`, the growth is -25.9% (active). Under `C#Cc1cccc(NC(=O)c2ccccc2NC(=O)C=C)c1` stands 92.8% [8.25 µM] (inactive); under `C#CC(F)(F)[C@]1(O)CC[C@H]2[C@@H]3CCC4=CC(=O)CCC4=C3[C@@H](c3ccc(C(C)=O)cc3)C[C@@]21C`, -31.7% (active); under `Cc1ccc(NC(=O)/C=C/c2ccccc2)c(C(N)=O)c1`, 62.9% (inactive). In the case of `CCOc1cc2ncc(C#N)c(Nc3ccc(OCc4cccc(F)c4)c(Cl)c3)c2cc1NC(=O)CC1CCSS1` (stereo not drawn) it was 66.7% (inactive); in that of `CCOC(=O)c1c(C(=O)OCC)c2cc(-c3ccn4c(C(=O)c5ccccc5)c(C(=O)OCC)c(C(=O)OCC)c4c3)ccn2c1C(=O)c1ccccc1`, 52.4% (inactive). For the compound `NC(=O)c1cc(Br)ccc1NC(=O)/C=C/c1ccccc1`, the growth was 57% (inactive).

Take `COC(=O)[C@@H]1CCCN1C(=O)[C@@H]1CCCN1C(=O)[C@H](Cc1ccccc1)NC(=S)Nc1cc(C(F)(F)F)cc(C(F)(F)F)c1`: the growth was 58.9% (inactive). On to `COc1ccc(-c2cc(=O)c3c(OC)c4ccoc4cc3o2)cc1`, for which the growth was 90.1% (inactive). With `NC(=NCCCC1(c2ccccc2)CCCC1)Nc1ccc(Cl)cc1`, the growth is 9.43% (active). Under `COC(=O)c1ccc(Cn2cnc3c(N)ncnc32)cc1` stands 92.1% (inactive); under `Cc1ccc2oc(=O)cc(C3c4ccc([nH]4)C(c4cc(=O)oc5ccc(C)cc45)c4ccc([nH]4)C(c4cc(=O)oc5ccc(C)cc45)c4ccc([nH]4)C(c4cc(=O)oc5ccc(C)cc45)c4ccc3[nH]4)c2c1` (stereo not drawn), -24.1% (active). `O=C1c2cccc3cccc(c23)C(=O)N1CCCCN1CCN(CCCCOc2ccc(-c3nc4ccc(N5CCOCC5)cc4[nH]3)cc2)CC1`: the growth was -29.5% (active). Consider `Cn1cc(-c2nonc2-c2cn(C)c3ccc(F)cc23)c2cc(F)ccc21`, for which the growth is 66% (inactive). Regarding `CCOC(=O)n1cc(-c2nonc2-c2cn(C)c3ncccc23)c2cc(F)ccc21`, the growth is 58.8% (inactive). For `C=CC(COC(c1ccccc1)(c1ccccc1)c1ccccc1)N(CC)CC` (stereo not drawn), the growth is 75.7% (inactive). As to `COCCNc1ccc2c3c(cccc13)C(=O)N(CCN(C)C)C2=O`, the growth is 18.4% (inactive). Under `O=C1CC(=NCC(=O)n2c(-c3ccccc3)nc3ccccc32)NN1` stands 99.5% (inactive); under `CC/C=C\C[C@H]1C/C=C2/C(=O)C=C[C@H]2C/C=C\CCCC(=O)O1`, 51.2% (inactive); under `CCOC(=O)c1sc2nc(-c3cccc(OC)c3)nc(N3CCOCC3)c2c1C`, 80.3% (inactive). For `CC(=O)Nc1ccc(S(=O)(=O)Nc2cccc(-c3nc(-c4ccc(NC(=O)c5cccnc5)cc4Cl)no3)c2)cc1`, the growth is 32.1% (inactive). For the compound `COc1nc2c(c(=O)n1C)CN(Cc1ccccc1)C=N2`, the growth is 21.2% (inactive).

For the compound `CCC(=O)c1ccc(Cl)s1`, the growth is 102% (inactive).

Consider `O=S(=O)(Nc1ccc(I)cc1F)c1ccc(-c2cnc(C3CC3)o2)cc1`, for which the growth is 62.1% (inactive). In the case of `Cc1ccccc1COc1ccc(-c2onc(C)c2-c2ccc(Cl)cc2)cc1` it was 72.6% (inactive); in that of `O=C(/C=C/c1ccc(C(F)(F)F)cc1)Nc1ccc(C=C2c3ccccc3C(=O)c3ccccc32)cc1`, 55.6% (inactive); in that of `COc1cccc2c1C(=O)c1c(O)c3c(c(O)c1C2=O)C[C@](O)(C(=O)CO)C[C@H]3O[C@@H]1C[C@@H](NC(=O)CCCN(C)C2(c3ccc(F)cc3)CC3CCC2C3)[C@H](O)[C@@H](C)O1` (stereo partly drawn), 48.7% (inactive). As for `O=C(O)c1ccc(NC(=O)c2ccc(-c3cccc([N+](=O)[O-])c3)o2)cc1`, the growth is 98.6% (inactive). `O=c1cc(CSc2nnc(SCc3cc(=O)oc4c3ccc3ccccc34)o2)c2ccc3ccccc3c2o1`: the growth was 97.6% (inactive). Regarding `O=C(COc1ccc(/C=C2\COc3ccccc3C2=O)cc1)Nc1nccs1`, the growth is 64.9% (inactive). On to `NC(=NCCCOc1ccc(Cl)cc1)Nc1ccc(Cl)cc1`, for which the growth is 21.6% (inactive). In the case of `N#CN1CC[C@H](C(=O)Nc2cc3cc(C(N)=O)ccc3cn2)C1` it was -6.94% (active).

Regarding `N#CCCN=Nc1c(O)[nH]c2ccc(F)cc12`, the growth was 101% (inactive).

As for `Nc1nc2ncc(CCNc3ccc(C(=O)O)cc3)nc2c(=O)[nH]1`, the growth is 97.8% (inactive). `COc1cccc(-c2nc3sccn3c2-c2ccnc(NCCNS(=O)(=O)c3ccc(F)cc3)c2)c1`: the growth was 41% (inactive).

The record behind these values is PubChem BioAssay (NCI).
